# From the supplement of paper PMC8253809
# What was measured:
# Test in all cases: growth inhibition (% activity, log2 RLU normalised to DMSO / staurosporine); higher = more growth inhibition
# Settings in all cases: 33 µM
# [1] = test system: DIPGX29 (H3.3 K27M diffuse intrinsic pontine glioma line)
# Outline: (§1)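 For each approved drug, the growth-inhibition value is the replicate median of per-plate normalised CellTiter-Glo data. Luminescence was log2-transformed and expressed as % activity between solvent and positive control wells. Drugs were applied in triplicate at a single final concentration of about 33 μM for 7 days at 37 °C, 5% CO2 to pHGG cell lines and H9-derived neural stem cells.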
# [2] = test system: DIPGX37 (H3.3 K27M diffuse intrinsic pontine glioma line)
# Outline: as §1
# [3] = test system: DIPGX7 (H3.3 K27M diffuse intrinsic pontine glioma line)
# Outline: as §1
# [4] = test system: DIPGX9 (diffuse intrinsic pontine glioma line)
# Outline: as §1
# [5] = test system: HGGX39 (paediatric high-grade glioma line)
# Outline: as §1
# [6] = test system: HGGX6 (H3.3 G34R paediatric high-grade glioma line)
# Outline: as §1
# [7] = test system: HNSC
# Outline: as §1
# [8] = test system: SUDIPGIV (diffuse intrinsic pontine glioma line)
# Outline: as §1
# [9] = test system: SUDIPGVI (diffuse intrinsic pontine glioma line)
# Outline: as §1
# [10] = test system: SUDIPGXIII (diffuse intrinsic pontine glioma line)
# Outline: as §1
SMILES,growth inhibition [1] [%],growth inhibition [2] [%],growth inhibition [3] [%],growth inhibition [4] [%],growth inhibition [5] [%],growth inhibition [6] [%],growth inhibition [7] [%],growth inhibition [8] [%],growth inhibition [9] [%],growth inhibition [10] [%]
Cc1c(-c2ccc(O)cc2)n(Cc2ccc(OCCN3CCCCCC3)cc2)c2ccc(O)cc12,22.4,0.0572,20.3,1.94,8.64,16.4,26.1,18.8,-5.95,1.05
C=CC[N+]1([C@H]2C[C@H]3[C@@H]4CC[C@H]5C[C@H](O)[C@@H](N6CCOCC6)C[C@]5(C)[C@H]4CC[C@]3(C)[C@H]2OC(C)=O)CCCC1,-0.303,-0.692,1.36,0.151,4.24,1.87,2.05,-0.149,0.535,1.02
COC(=O)C1=C(C)NC(C)=C(C(=O)OC)C1c1ccccc1[N+](=O)[O-],-2.53,-2.53,0.0754,3.5,-0.258,-0.288,8.49,-2.66,-7.47,-0.486
O=C([O-])C(O)[C@H](O)[C@@H](O)[C@H](O)[C@H](O)CO.O=C([O-])C(O)[C@H](O)[C@@H](O)[C@H](O)[C@H](O)CO.[Ca+2] (stereo not given in full),2.16,4.54,2.65,1.24,2.2,1.87,2.4,0.563,2.72,-0.395
COc1ccc2c(c1OC)C(=O)O[C@@H]2[C@H]1c2c(cc3c(c2OC)OCO3)CCN1C,-0.0995,0.428,-0.697,-1.08,0.078,1.48,-1.88,-0.28,-0.0763,1.03
Cc1cc(C(C)(C)C)cc(C)c1CC1=NCCN1,-3.84,-1.44,-1.4,-2.83,-0.405,-4.11,2.45,0.0122,-2.26,-0.432
Cc1ccc2c(Cl)cc(Cl)c(O)c2n1,8.88,2.78,3.99,8.04,4.68,3.09,46,5.39,5.64,3.89
CC(C(=O)O)c1ccc2c(c1)Cc1cccnc1O2 (stereo not given),0.469,2.25,2.38,1.73,3.25,2.19,2.91,-1.77,3.45,-1.63
O=C1CC[C@@H](C(=O)N2CSC[C@H]2C(=O)O)N1,2.29,1.19,1.62,1.89,3.63,2.97,2.12,1.86,2.32,-0.296
CC(=O)Nc1ccccc1,-2.81,-0.334,-1.79,-2.39,-2.41,-0.159,-3.95,-0.657,-5.47,0.153
O=C(O)c1cccnc1,0.555,1.13,0.846,1.6,0.355,1.52,-0.701,-0.463,1.65,-1.24
Cc1ncc([N+](=O)[O-])n1CCO,-0.678,-1.76,-1.15,0.881,1.6,-4.16,22.3,0.605,0.0318,-3.67
C=C1[C@H](CO)[C@@H](O)C[C@@H]1n1cnc2c(=O)[nH]c(N)nc21,-0.461,0.828,-0.963,1.66,0.038,2.68,0.984,-0.629,0.432,2.42
COc1cc2nc(N3CCN(C(=O)C4COc5ccccc5O4)CC3)nc(N)c2cc1OC (stereo not given),0.458,2.32,1.34,0.0132,2.47,1.58,-0.951,-3.82,1.52,2.13
Cc1cn([C@H]2C[C@H](N=[N+]=[N-])[C@@H](CO)O2)c(=O)[nH]c1=O,3.15,3.86,4.01,3.46,5.5,1.53,10.3,3.31,3.71,-0.807
COc1c2ccoc2cc2oc(=O)ccc12,0.175,-0.379,0.232,1.51,1.71,2.12,-1.02,0.44,0.394,-0.028
CCN[C@H]1C[C@H](C)S(=O)(=O)c2sc(S(N)(=O)=O)cc21,1.81,-1.68,1.05,0.778,2.3,0.627,4.56,-0.668,4.36,0.067
CC(C)(OCc1nn(Cc2ccccc2)c2ccccc12)C(=O)O,-3.94,-1.16,-1.8,-2.2,-3.82,-4.18,-2.36,-3.25,-2.56,0.0548
Cc1nnc(NS(=O)(=O)c2ccc(N)cc2)s1,2.52,1.32,1.72,2.78,0.783,-1.19,44.8,2.1,1.77,-1.87
O=C(O)CCc1nc(-c2ccccc2)c(-c2ccccc2)o1,-0.808,1.84,-1.35,-1.33,0.585,1.25,-2.45,-2.53,0.464,1.19
CCC(=O)O[C@]1(C(=O)CCl)[C@@H](C)C[C@H]2[C@@H]3C[C@H](F)C4=CC(=O)C=C[C@]4(C)[C@@]3(F)[C@@H](O)C[C@@]21C,3.65,5.29,1.18,4.83,7.98,1.82,-1.07,1.52,3.9,1.38
